# Assay results from the supplement of paper PMC3334620.
# Over roughly 33,000 sequences, “E-score (-0.5 to 0.5)” has its median near -0.054; the highest 2% begin near 0.39. This excerpt belongs to a sample that is enriched for the highest values.
# Biological target: Ylr278c (UniProt Q05854)
# Test: PBM E-score (8-mer binding enrichment) (E-score (-0.5 to 0.5)); higher = stronger / more preferred TF binding
# Details: protein concentration: 200 nM; construct: GST-DNA-binding domain
# Procedure: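 Universal 'all 10-mer' protein binding microarrays (Agilent AMADID 015681) probed with GST-tagged S. cerevisiae TFs (full-length or DBD) made by in vitro transcription/translation (PURExpress), about 100-200 nM. Bound TF was detected with fluorescent anti-GST. Each ungapped 8-mer (which stands for itself and its reverse complement) is scored by the PBM enrichment score (E-score), a modified Wilcoxon-Mann-Whitney statistic from -0.5 to +0.5, computed with the Universal PBM Analysis Suite. Scale: above 0.35 generally sequence-specific binding.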
# Chain of UniProt Q05854 (Q05854 whole entry): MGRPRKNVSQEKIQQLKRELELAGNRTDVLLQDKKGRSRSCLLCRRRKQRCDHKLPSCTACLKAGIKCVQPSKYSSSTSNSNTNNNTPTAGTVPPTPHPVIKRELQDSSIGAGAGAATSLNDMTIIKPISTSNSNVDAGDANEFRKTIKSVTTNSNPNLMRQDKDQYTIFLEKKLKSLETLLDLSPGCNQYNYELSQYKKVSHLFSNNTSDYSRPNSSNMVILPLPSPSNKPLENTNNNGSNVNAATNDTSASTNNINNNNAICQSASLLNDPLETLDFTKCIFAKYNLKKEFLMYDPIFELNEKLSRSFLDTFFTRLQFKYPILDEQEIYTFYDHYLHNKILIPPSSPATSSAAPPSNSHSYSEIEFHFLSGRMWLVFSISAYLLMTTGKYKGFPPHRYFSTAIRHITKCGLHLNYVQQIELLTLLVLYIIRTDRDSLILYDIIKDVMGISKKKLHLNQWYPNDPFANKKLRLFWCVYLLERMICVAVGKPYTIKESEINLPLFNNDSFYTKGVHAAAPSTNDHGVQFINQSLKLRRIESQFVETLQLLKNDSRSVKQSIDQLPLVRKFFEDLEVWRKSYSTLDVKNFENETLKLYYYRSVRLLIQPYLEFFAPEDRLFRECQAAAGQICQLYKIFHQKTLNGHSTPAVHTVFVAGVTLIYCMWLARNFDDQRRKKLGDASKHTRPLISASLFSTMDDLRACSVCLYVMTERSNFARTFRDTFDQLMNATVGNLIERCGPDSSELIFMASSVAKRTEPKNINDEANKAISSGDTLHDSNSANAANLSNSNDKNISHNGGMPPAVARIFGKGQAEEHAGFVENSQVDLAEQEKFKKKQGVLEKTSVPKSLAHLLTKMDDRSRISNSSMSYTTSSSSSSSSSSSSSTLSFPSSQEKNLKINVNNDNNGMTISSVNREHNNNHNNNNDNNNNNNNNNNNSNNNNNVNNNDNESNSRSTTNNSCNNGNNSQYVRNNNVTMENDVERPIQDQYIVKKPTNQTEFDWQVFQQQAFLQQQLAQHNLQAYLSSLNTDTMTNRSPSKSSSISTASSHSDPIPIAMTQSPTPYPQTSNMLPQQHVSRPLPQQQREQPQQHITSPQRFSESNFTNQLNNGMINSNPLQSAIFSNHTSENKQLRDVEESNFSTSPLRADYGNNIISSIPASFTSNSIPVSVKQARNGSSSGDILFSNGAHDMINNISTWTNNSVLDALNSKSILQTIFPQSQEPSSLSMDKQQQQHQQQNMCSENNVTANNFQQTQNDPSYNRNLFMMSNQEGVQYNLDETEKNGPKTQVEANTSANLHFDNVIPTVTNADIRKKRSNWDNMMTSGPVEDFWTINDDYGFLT
row,Sequence,PBM E-score
1,ATCTGTGC,-0.167
2,ACTCTGGA,-0.117
3,ATCCGAGA,0.299
4,GTCCCAGA,-0.235
5,ATCCGGAA,0.432
6,GCCCGGGC,0.356
7,TGATCTAA,-0.15
8,ATATGCAA,-0.0841
9,AACACAAT,-0.152
10,AATGGTAA,0.0806
11,AATGCGAG,0.00781
12,ATTTCTGC,0.184
13,ACCGATCG,0.26
14,CGCCGGGC,0.378
15,ACCCGGTC,0.202
16,CCAATGTC,-0.156
17,ATTGACCA,-0.196
18,ACACCGGC,0.355
19,ACGGAGGA,0.383
20,ACCTAGAG,-0.141
21,ATAGAGAC,-0.248
22,TAACCGTA,-0.0936
23,ACCGGGAA,0.352
24,CCGCCGGC,0.41
25,CGCAGGGC,0.049

row,Sequence,PBM E-score
1,AGCCGCAC,-0.0107
2,CAACTCTC,-0.0583
3,TACGGTCA,0.0722
4,CGACTCCC,0.0244
5,AGCCGGTA,0.352
6,CACTCCTC,0.0388
7,CGCCCGGC,0.292
8,AGAAGACC,0.0375
9,CTCGGAAG,0.303
10,CGGGAATA,0.374
11,AGGAGTGC,-0.139
12,CCGCGGCG,0.364
13,AATTTCCG,0.448
14,CGTCCGAC,0.243
15,ATCCCGTA,0.158
16,CGAGGTCC,0.333
17,AGGGCCCG,0.152
18,ACCGCGGA,0.407
19,GACTCCGC,0.426
20,ACGGAGCA,0.344
21,CACCGAGA,0.034
22,CGACTGTA,-0.139
23,AGATCGGA,0.43
24,CGGAGCAC,0.391
25,CAGTGGCG,0.0163

row,Sequence,PBM E-score
1,CAGCTCCA,-0.152
2,AAACCCTC,-0.0128
3,AGCGCTCC,0.0243
4,AGGAGGAG,-0.212
5,AGGAGCAA,-0.0147
6,CGGACCCC,0.365
7,CGGACGGC,0.313
8,CCGGGAGC,0.228
9,CGGTCCGA,0.455
10,GGTCTTAC,-0.0198
11,ATTCCTGC,0.0732
12,AACTTAGG,-0.156
13,GCGATTCC,0.237
14,TCATCGGA,0.408
15,GACTATGA,-0.11
16,ACGGACGA,0.177
17,AACGCCGA,0.433
18,CCGTCGGC,0.366
19,CGGAGGAA,0.436
20,TATCCGGA,0.469
21,CGACTCCA,-0.0167
22,CCACTATC,0.00626
23,GGGAGATA,-0.0385
24,CGGAGCCC,0.37
25,AGGTGTCG,0.0347

row,Sequence,PBM E-score
1,CCGCCGGA,0.462
2,AATCCCGT,0.346
3,CGCCGGAA,0.432
4,CCGGGAGG,0.261
5,ACAGGCAA,-0.209
6,GAGCTGGA,0.0426
7,ACTAGCAA,-0.104
8,AGACTCCG,0.418
9,CGGCGGAG,0.461
10,AACTCCGT,0.486
11,AGTCCGAA,0.425
12,GCCGCGCA,0.21
13,CTCAGCCA,-0.0917
14,GATCTCAC,0.0769
15,GCCCCGAA,0.301
16,TCCTTGAA,-0.227
17,AGGAGTAA,0.0423
18,TATACCAA,-0.101
19,CTTTCCGA,0.354
20,CACGTCAC,-0.147
21,TAATCGGA,0.417
22,ATTTAAAA,0.114
23,AACGCGGA,0.397
24,GAGGAGGA,-0.246
25,CCGGTTGA,0.303

row,Sequence,PBM E-score
1,ACGGACAA,0.355
2,CCGACGCC,0.361
3,AGGTCCAA,-0.179
4,GACTCGGC,0.134
5,ACATCCGT,0.162
6,CGGACATC,0.421
7,ACCAGGGC,-0.178
8,ATTTTGGA,0.168
9,AGCGTCTC,0.0181
10,TCCGAACA,0.429
11,ATCCGGAG,0.486
12,ATGTCCCA,-0.0785
13,ACGTACTG,-0.138
14,CGGATGTC,0.4
15,GTGTCGGA,0.417
16,GCCGGAAA,0.428
17,GGTTTCAC,0.0826
18,AGCTCGGA,0.322
19,ATCTTGAC,-0.292
20,AAGGCATT,-0.246
21,CCGGAAAG,0.319
22,CATGCCGG,0.368
23,CTCCGAAA,0.477
24,ACTACTCG,0.0653
25,ATGCACAC,-0.153

row,Sequence,PBM E-score
1,ATGGCCAT,0.0373
2,CATCAAGC,-0.0328
3,CTGAGGAC,0.0445
4,ATCCGGGA,0.332
5,AAGGAGTG,-0.179
6,AATCGGAC,0.397
7,GGCCCGGA,0.395
8,GTGCTCAA,-0.104
9,TATCGGAA,0.413
10,AGTCCCGG,0.362
11,GCTGTCTA,-0.154
12,ACTGTTGC,0.0649
13,ATATTTTC,0.0689
14,GATCCGGC,0.407
15,CTCTCCAA,0.0897
16,ATACGGTG,0.0149
17,GAAGAGAC,0.0662
18,CTCACGGA,0.264
19,AGTTCGGG,0.281
20,ATACGCTC,0.00427
21,ATCAGGAG,-0.02
22,CCGGGGCA,0.293
23,ATCTCCGC,0.47
24,CCCATAGG,-0.0984
25,CTACCGGA,0.348

row,Sequence,PBM E-score
1,CAGGATTC,-0.11
2,GGCGGAAA,0.328
3,CGTCGGAA,0.43
4,CCTCCCGA,0.0701
5,AGGATTTC,0.0497
6,ATGGTGTG,-0.23
7,AGGCTGCA,-0.242
8,GTAGGAGA,-0.0599
9,AGGGATTC,-0.0988
10,ATCGGTGG,0.13
11,ATCGCCGG,0.421
12,AGTGCGAG,-0.276
13,CGAGATCA,0.013
14,CCGGCCGC,0.327
15,TCATTCAA,-0.146
16,CTAGCATC,-0.167
17,ATAGTCAG,-0.158
18,GACGGTAA,0.127
19,TACGGCAA,0.129
20,CAGTAGCG,0.0152
21,CCCTCAGC,-0.0523
22,ACCTCCAC,0.0767
23,ATGAGCCG,-0.00632
24,ACCGGCCT,0.179
25,ATGGTCAC,-0.0597

row,Sequence,PBM E-score
1,AGTTCCGA,0.43
2,AATCCTGG,-0.0892
3,TCCAGAGA,-0.212
4,CGTCGTAG,0.00558
5,CTGACTTC,0.088
6,GATTGCAC,0.0435
7,ATCGGATG,0.329
8,CGACTCAA,0.0186
9,TCCGAAGA,0.433
10,ACTAAGGG,-0.0488
11,CCGCTCCA,0.064
12,AGTGAGCC,-0.162
13,ATACCTTC,0.0292
14,CCTCAAAG,-0.271
15,CGGATATC,0.366
16,GGTGTGAC,-0.172
17,AATATTGT,0.0529
18,AATCCGTG,0.26
19,CTCCGATC,0.46
20,GCGGACTA,0.384
21,ATCACGGA,0.365
22,ACTCCCCT,0.174
23,AGCTCCGA,0.47
24,TGCCGGCA,0.347
25,AATCCCGA,0.42

row,Sequence,PBM E-score
1,ATCCGAGG,0.274
2,TCAGAGCA,-0.282
3,GGGACAAC,-0.104
4,ATACCGGA,0.405
5,GCTCCGCA,0.377
6,ATTGTCCA,-0.113
7,AGAGTCAC,-0.333
8,GATCGGAA,0.408
9,CTCCGACA,0.438
10,ACTCGGAT,0.251
11,CTCTCGAA,-0.33
12,ACACGGAA,0.288
13,TAGTCCGA,0.415
14,GCGTCTTA,-0.209
15,CTGGAGCC,0.0766
16,CTCGGATC,0.34
17,TAGTCCAA,-0.0998
18,TCCGAGAA,0.421
19,CTGGAGAA,-0.141
20,CAGCTATG,-0.344
21,TACGGAAA,0.3
